# tim23-1 inh: growth inhibitors of tim23-1 mutant yeast | S. cerevisiae tim23-1 growth, BacTiter-Glo luminescence, 24 h | inhibition, % at 20 µM | actives 1.3% (n = 330,000);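 active means growth inhibition of the mutant yeast at or above 50%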;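 further: temperature-sensitive mutant grown at 25 °C; plate controls were DMSO-treated mutant yeast for no effect and medium wells lacking yeast for full effect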
# NLRP3 yeast inh: NALP3 inhibition in yeast; Yeast reconstituted NLRP3/ASC/caspase-1, beta-gal luminescence, 24 h; inhibition, % at 10 µM; actives 0.39% (n = 330,000);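 active means inhibition of 50% or more; inactive means inhibition below 50%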;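 further: plate controls were induced DMSO wells for no effect and uninduced yeast grown without galactose for full effect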
# tim10-1 inh: inhibits growth of tim10-1 mutant yeast; S. cerevisiae tim10-1 ts strain growth, BacTiter-Glo, 24 h; AID 463190; actives 2.2% (n = 330,000); inhibition, % at 20 µM;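 active means inhibition of at least 40%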;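 further: mutant grown at 25 °C; 0% = DMSO wells with yeast and 100% = wells holding no yeast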
# NALP1 inh: NALP1 inhibition. S. cerevisiae NALP1/ASC/caspase-1 growth, X-gal OD620, 72 h. actives 0.61% (n = 280,000). inhibition, % at 10 µM. AID 2071; in the data active means inhibition mostly above about 24%, no sharp cut-off; inactive means mostly below about 32%
# TIM10 inh: growth inhibitors of TIM10 yeast strain. S. cerevisiae TIM10 strain growth, BacTiter-Glo luminescence, 24 h. inhibition, % at 10 µM. actives 1.4% (n = 330,000). AID 463195;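 active means inhibition of 40% or more at the single tested concentration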;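 further: wild-type TIM10 isogenic control strain grown at permissive 25 °C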
# tim10-1 confirm: confirmation of tim10-1 mutant yeast growth inhibitors; S. cerevisiae tim10-1 ts strain growth, BacTiter-Glo, 24 h; inhibition, % at 20 µM; actives 56% (n = 7,400); shares compounds with tim10-1 inh; AID 463213;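 active means inhibition of yeast growth at or above a set limit in either of two repeat tests at 20 µM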;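 further: tim10-1 mutant grown at permissive 25 °C to find synthetic lethal compounds; 0% = DMSO yeast wells and 100% = medium wells without yeast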
# Numbers without * were called inactive; . = not tested or not shown. The list is not random: actives were taken first. Their share in the collection is about 4.1%.
SMILES,tim23-1 inh,NLRP3 yeast inh,tim10-1 inh,NALP1 inh,TIM10 inh,tim10-1 confirm
O=C(Nc1ccc(Cl)cc1)Nc1csc([N+](=O)[O-])c1,22,34,13,.,19,.
CCCN1Cc2cccc(C(=O)Nc3ccc4c(c3)OCO4)c2C1=O,-13,13,28,3,11,.
Cc1ccc(C)c(NC(=O)CN2C(=O)COc3ccc(S(=O)(=O)N4CCCC4)cc32)c1,4,3,14,0,2,.
COc1cnc(-c2ccccn2)nc1Sc1ccc(Cl)cc1,36,40,43*,0,38,30
NC(=S)N/N=C/c1cccc(/C=N/NC(N)=S)c1,-6,14,-10,5,13,.
CCCN(CCC)S(=O)(=O)c1ccc(C(=O)Nc2nnc(-c3cc(OC)cc(OC)c3)o2)cc1,-5,13,41*,3,22,8
Fc1ccccc1Sc1ccccc1CNC1=NCCN1,10,14,27,42,9,.
COC(=O)c1cc(S(=O)(=O)Nc2cc(OC)cc(OC)c2)c[nH]1,5,-1,15,11,-3,.
CCc1nnc(NC(=O)CSc2nnc(C)c(=O)n2N)s1,-6,18,6,2,0,.
COc1ccc(C(=O)CSc2nnc(CNc3ccc(C)cc3C)n2Cc2ccco2)cc1,35,11,40*,27,23,24
Cc1ccc2sc(NC(=O)C3CC3)nc2c1C,42,27,46*,23,31,3
CN(C(=O)COc1cccc(C#N)c1)C1CCS(=O)(=O)C1 (stereo unspecified),-9,8,17,.,3,.
CCn1c(SC/C=C/c2ccccc2)nnc1-c1cccs1,45,21,7,-2,27,.
O=C(NC1CCCCC1)C(c1cccs1)N(Cc1cccs1)C(=O)c1cccs1 (stereo unspecified),25,-11,45*,3,27,26*
CCOC(=O)COn1c(=O)c(-c2cc3ccccc3o2)[n+]([O-])c2ccccc21,29,21,44*,-4,7,12
Cc1nc(NS(=O)(=O)c2ccc(Br)cc2)c2c3c(sc2n1)CCC3,32,10,14,0,20,.
CCOC(=O)CNC(=O)c1cc(-c2ccccn2)nc2c(C)c(Cl)ccc12,28,11,41*,-18,11,9
C[n+]1cccc(C(=O)Nc2ccccc2)c1,2,6,7,-4,-5,.
CCOc1ccccc1N1CCN(C(=S)NCc2ccccc2)CC1,36,7,44*,-8,13,19
CSCCC(NC(=O)c1ccccc1Br)C(=O)NNC(=O)c1ccco1 (stereo unspecified),-7,7,1,.,-4,.
Cc1ccc2cccc(OCc3ccc(Br)cc3)c2n1,39,40,44*,9,40,17
CC(C)CC1(C)NC(=O)N(CC(=O)Nc2cccc(S(=O)(=O)N(C)c3ccccc3)c2)C1=O (stereo unspecified),6,9,11,9,-3,.
Cc1ccc(N(C(=O)c2ccco2)C2C=CS(=O)(=O)C2)cc1 (stereo unspecified),3,16,5,4,2,.
COc1ccc(C(=O)Oc2cc(N)n(S(=O)(=O)c3ccccc3)n2)cc1,19,4,40*,-9,21,23
COC(=O)COc1ccc(S(=O)(=O)N2CCN(c3ccccc3F)CC2)cc1C,24,0,41*,33,8,31*
SMILES,tim23-1 inh,NLRP3 yeast inh,tim10-1 inh,NALP1 inh,TIM10 inh,tim10-1 confirm
COc1ccc(C(=S)NCS(=O)(=O)c2ccc(C)cc2)cc1,32,-1,40*,2,15,19
Cc1ccccc1C1CC(=O)Oc2cc(O)ccc21 (stereo unspecified),23,.,26,.,-10,.
Fc1ccc(-c2csc3ncnc(Nc4ccc(N5CCOCC5)cc4)c23)cc1,38,15,43*,4,15,37*
CN1/C(=C\C(=O)Nc2cccnc2)c2ccccc2CC1(C)C,9,18,2,2,3,.
Cc1cccc(Oc2coc3cc(O)ccc3c2=O)c1,34,10,48*,33,19,15
COc1ccccc1C(=O)O/N=C(/c1ccncc1)c1ccc([N+](=O)[O-])cc1,36,1,47*,-3,30,26
Cc1cc(Cl)c(S(=O)(=O)Nc2ccon2)cc1OCC(=O)NC1CCCCC1,-5,-6,0,27,8,.
Cc1nc(-c2ccccc2)sc1-c1nc(-c2ccncc2)ncc1S(=O)(=O)c1ccccc1,16,10,34,17,31,.
COc1ccc(S(=O)(=O)N2CCN(C(=O)c3ccc(C)o3)CC2)cc1,28,10,11,6,12,.
CCc1ccc(NC(=O)CNS(=O)(=O)c2c(C)noc2C)cc1,3,10,0,0,-10,.
CCOc1ccccc1N1CCN(S(=O)(=O)c2ccc3c4c(cccc24)C(=O)N3)CC1,6,19,20,14,15,.
O=S(=O)(c1cc(Cl)ccc1Br)N1CCCCC1,31,-27,43*,13,-2,32*
CCC(CO)Nc1nc2ccc(Cl)cc2c2ccccc12 (stereo unspecified),29,21,53*,29,32,39*
O=C(N[C@@H]1C[C@H]2CC[C@@H]1C2)c1ccco1,13,13,16,-2,5,.
O=[N+]([O-])c1ccc(N=NNc2ccccc2)cc1,26,-36,42*,-2,14,34*
COc1cccc(C(=O)N2CCC(C(=O)NCc3ccc(C)cc3)CC2)c1,8,12,-5,16,-10,.
CC1CC(C)CN(S(=O)(=O)c2cccc3nsnc23)C1 (stereo unspecified),22,5,18,3,5,.
CNS(=O)(=O)c1cccc(C(=O)OCC(=O)N2CC(C)OC(C)C2)c1 (stereo unspecified),-5,2,-19,12,7,.
CCc1cccc(NC(=O)C2CCCN(c3ncnc4c3nc3n4CCCCC3)C2)c1 (stereo unspecified),13,24,40*,10,6,13
Cc1ccnc(NC(=S)N2CCN(c3cccc(C(F)(F)F)c3)CC2)c1,39,-7,43*,-11,39,24
CN(C)c1ccc(-c2nn3c(C4CCCCC4)nnc3s2)cc1,42,20,39,6,37,.
Cc1ccc(C(=O)C(C)OC(=O)Cc2n[nH]c(=O)c3ccccc23)cc1 (stereo unspecified),-3,9,15,.,23,.
O=C(O)c1cccc(S(=O)(=O)N(Cc2ccccc2)c2cccc(C(F)(F)F)c2)c1,23,7,4,13,12,.
